Experimental findings from PubChem BioAssay AID435019 (Southern Research Specialized Biocontainment Screening …, 2010) are described below.

Screen size: about 2,300 compounds; about 1,200 (52%) were called active. No rule for the calls is given here. So high a share suggests a set chosen from earlier hits. This is one part of the list. Entries with a potency or affinity are not part of this list.

This test can be described thus: mammalian cell cytotoxicity, dose response, cytotoxicity control for M. tuberculosis inhibitor project (AID 435019).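 Also: 0% = background wells and 100% = vehicle-treated cells; lower values mean fewer viable cells so more cytotoxicity.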 The settings on record: cytotoxicity counter-screen; series mostly up to 40 µM; viability: at the top concentration. For orientation: Counterscreens check selectivity or assay interference.
On to `Cc1ccc(CN2CC(C(=O)OCc3ccccc3Cl)CC2=O)cc1` (stereo not drawn), for which the viability (as a rule, a read-out of living cells in per cent, often relative to untreated cells) is 92.4% (inactive).
As to `CCOC(=O)CSc1ncnc2c1sc1nc(N3CCOCC3)c3c(c12)CCCC3`, the “viability” value was 83.6% (inactive).
Next, `COc1ccc(NC2=C(C(C)=O)C(c3ccc4c(c3)OCO4)C(C(C)=O)C(C)(O)C2)cc1` (stereo not drawn): 94% (inactive); `CCCNC(=O)NC(=O)COc1ccc2oc3ccccc3c2c1`: 94% (inactive).
Regarding `COc1ccc(-c2cc3n(n2)CCc2nc4ccccc4n2-3)cc1`, the “viability” value is 81.9% (inactive).
On to `NNC(=S)Nc1ccccc1Cl`, for which the “viability” value is 81.6% (inactive).
With `CCCCCOC(=O)Nc1nnc(CCCCC)s1`, the “viability” value is 96.8% (inactive).
Next, `O=C(CSc1nnnn1-c1ccc2c(c1)OCCO2)OC1CCCCC1`: 98.5% (inactive); `C=CCc1c(C)nc2ccc(C(=O)OCC)cc2c1Cl`: 85.8% (inactive).
Consider `O=C(Nc1nc2c(s1)CCCC2)c1cc(-c2ccc3c(c2)OCO3)nc2ccccc12`, for which the “viability” value was 94.1% (inactive).
Regarding `C/C(=N\Nc1nc2c(s1)CCCC2)c1ccccc1`, the “viability” value is 93.5% (inactive).
Next, `COC(=O)c1ccc2c(=O)[nH]c(CSc3nc(C)cs3)nc2c1`: 94.4% (inactive); `C/C(=N\Nc1ccc([N+](=O)[O-])cc1)c1cccc(N)c1`: 96.7% (inactive); `O=C1c2ccccc2S(=O)(=O)c2cc(C(=O)N3CCN(c4c(Cl)cncc4Cl)CC3)ccc21`: 86.1% (inactive).
Next, `O=C(/C=C/c1ccc(OCCCF)cc1)Nc1ccnc(-c2ccncc2)n1`: 89.6% (inactive).
Next, `CCCCOC1CC(c2ccc(OCc3ccc(OC)cc3)c(OC)c2)N(C)O1` (stereo not drawn): 81.5% (inactive); `CO/N=C\CC(=O)Nc1ccc(Oc2ccccc2)cc1`: 63.6% (inactive); `O=C1c2ccccc2C(=O)N1Nc1ccccc1`: 99.7% (inactive).
With `O=C1C(=O)N(c2ccccc2)c2ccccc21`, the “viability” value is 96.8% (inactive).
The result for `CC(=O)c1c(N2CCCC2)[nH]c(-c2ccccc2)nc1=S` reads 96% (inactive); that for `Cc1ccc(-c2cccc(NC(=O)C3C4C=CC(C4)C3C(=O)O)c2)o1` (stereo not drawn), 88.6% (inactive); that for `NC(=O)/C(=N\OC(=O)c1ccco1)c1nc(-c2ccc(Br)cc2)cs1`, 86.2% (inactive).
Take `CCOC(=O)C(C)Oc1ccc(NC(=O)C(Cl)(Cl)Cl)cc1` (stereo not drawn): the “viability” value was 92.1% (inactive).
On to `CCOC1OC(=O)C(Cl)=C1Nc1ccccc1C` (stereo not drawn), for which the “viability” value was 94.2% (inactive).
In the case of `COc1ccc(-c2ccc(=O)n(Cc3c(F)cccc3Cl)n2)cc1`, the “viability” value is 89.1% (inactive).
The result for `O=C(c1ccccc1)C1CN(Cc2ccccc2)CCC1(O)c1ccccc1` (stereo not drawn) reads 81.6% (inactive).
The result for `Oc1ccc(F)c2cccnc12` reads 98.7% (inactive).
As to `c1ccc(Cn2nnc3c(N4CCc5ccccc5C4)ncnc32)cc1`, the “viability” value was 80.2% (inactive).
For `CCCCn1cnc2cc(NCc3cccc(OC)c3O)ccc21`, the “viability” value was 91% (inactive).
`COc1c(C)cc(C(=O)C2CCCN(Cc3ccccn3)C2)cc1C` (stereo not drawn): the “viability” value is 90.1% (inactive).
As for `CCOC(=O)N1CCN(C(=O)COC(=O)C2CCN(S(=O)(=O)c3c(Cl)cccc3Cl)CC2)CC1`, the “viability” value is 97% (inactive).
The result for `COC(=O)c1cc(Sc2cccc(Cl)c2Cl)ccn1` reads 83.8% (inactive).
With `CCOC(=O)Oc1ccc2oc(C)c(C(=O)OCCOC)c2c1`, the “viability” value is 96.6% (inactive).
The result for `Cc1nc(SCC(=O)NCC2CCCO2)c2c3c(sc2n1)CCCC3` (stereo not drawn) reads 85.9% (inactive); that for `COc1ccc(-c2cc(-c3ccc(OC)cc3)[nH]n2)cc1`, 80.1% (inactive).
Next, `O=C(OCC(=O)N1CCN(c2ccccc2)CC1)c1cnc(Cl)c(Cl)c1`: 91.1% (inactive).
`Cc1ccc2nc(-c3cccc(Br)c3)cc(C(=O)NC3=NCCS3)c2c1`: the “viability” value is 80.2% (inactive).
Next, `CCOC(=O)N1CCC(n2c(SCC(=O)OCc3ccccc3)nc3ccsc3c2=O)CC1`: 87.9% (inactive); `C(=N\N1CCN(C2c3ccccc3-c3ccccc32)CC1)/c1ccccn1`: 82.1% (inactive); `CCCC12CN3CC(CCC)(CN(C1)C3c1ccccn1)C2=O` (stereo not drawn): 93.6% (inactive).
Regarding `CCOC(=O)Cn1c(-c2ccccc2)ccc(C#N)c1=O`, the “viability” value was 92.6% (inactive).
For the compound `CCOc1[nH]n(-c2ccccc2)c(=O)c1C=Nc1ccc(OC)cc1`, the “viability” value is 94.3% (inactive).
For the compound `COCCNC(=S)N/N=C(\C)c1ccc(OC)cc1`, the “viability” value is 89.5% (inactive).
`COc1ccccc1/C(C)=N/NC(=S)NCc1ccccc1`: the “viability” value was 87.8% (inactive).
As for `CCOC(=O)c1cc(-c2csc(Nc3c(C)cc(C)cc3C)n2)on1`, the “viability” value is 104% (inactive).
Next, `Nc1c(-c2ccccn2)cnn1-c1nc(-c2ccc(F)cc2)cs1`: 88.1% (inactive); `O=C(CCN1C(=O)C2CCCCC2C1=O)Nc1nc(-c2ccc(F)c(F)c2)cs1` (stereo not drawn): 97.2% (inactive); `CCCOc1ccc2oc(=O)c3c(c2c1)CCCN3C(=O)CN1CCN(c2ncccn2)CC1`: 92.2% (inactive).
The result for `CCOC(=O)c1cc(/C(C)=N/OC(=O)c2ccc(C(C)(C)C)cc2)on1` reads 91.9% (inactive).
Next, `O=C(Nc1cc(N2CCOCC2)ncn1)NC1(C(F)(F)F)Oc2ccc(Cl)cc2O1` (stereo not drawn): 85.2% (inactive).
For `CCc1ccc(-c2csc(-c3c[nH]c4ccccc34)n2)cc1`, the “viability” value is 91% (inactive).
`Cc1ccc(CNc2ccc3c(c2)ncn3C(C)(C)C)cc1`: the “viability” value is 85.7% (inactive).
The result for `CCn1c(SCC(=O)N(C)CCC#N)nc2cc(S(=O)(=O)N3CCOCC3)ccc21` reads 98% (inactive).
As for `CCc1ccc(N=Nc2ccc(O)c3[nH]cnc23)cc1`, the “viability” value is 82.3% (inactive).
The result for `C=CCOc1ccc(/C=C/C(=O)OCC(=O)NCC2CCCO2)cc1` (stereo not drawn) reads 95.9% (inactive); that for `CCCCOC(=O)CCN1C(=O)/C(=C2\SC(=S)N(CCC(=O)OCCCC)C2=O)SC1=S`, 80.7% (inactive); that for `Cc1ccc(NC(=O)Cn2ccsc2=N)c([N+](=O)[O-])c1`, 101% (inactive).
Next, `COc1ccc(-c2nc(C#N)c(N3CCc4ccccc4C3)o2)cc1OC`: 81.8% (inactive); `c1ccc(C2[C@H]3CN(CC4CCCCC4)[C@H](c4ccccc4)C34CC2(c2cccnc2)C4)cc1` (stereo partly drawn): 93.8% (inactive); `COc1ccc(NC(C#N)c2ccc(OC)cc2)cc1` (stereo not drawn): 96.6% (inactive).
As for `O=[N+]([O-])c1c(C(Cl)Cl)nn(-c2ccc(Cl)cc2)c1N1CCCCC1`, the “viability” value is 84.8% (inactive).
In the case of `O=C(NC(=S)Nc1cccc2cccnc12)c1ccccc1`, the “viability” value was 100% (inactive).
For the compound `O=C(COc1cccc(Oc2ccccc2)c1)Nc1ncccn1`, the “viability” value is 93.8% (inactive).
Next, `O=C(COc1ccccc1)NNc1nc2ccccc2s1`: 99% (inactive).
Consider `C/C(=N\NC(=S)Nc1cccc(C)c1)c1cccc(N)c1`, for which the “viability” value is 91% (inactive).
As to `COc1ccc(Oc2ccc(N/C=C/C(=O)C(C)(C)C)cc2)cc1`, the “viability” value was 90.7% (inactive).
The result for `CCOc1ccc(NC(=S)Nc2ccc(C)c([N+](=O)[O-])c2)cc1` reads 90.6% (inactive); that for `O=c1c2c(-c3ccccc3)csc2ncn1/N=C/c1ccc(O)c([N+](=O)[O-])c1`, 88.3% (inactive).
The result for `Cc1cc(C)n2nc(N)c(N=Nc3ccccc3)c2n1` reads 95.7% (inactive); that for `Cc1ccccc1-n1c(O)c(C=Nc2ccc3c(c2)OCO3)c(=O)[nH]c1=O`, 104% (inactive); that for `S=c1[nH]c2ccc3ccccc3c2[nH]1`, 86.2% (inactive).
Next, `Cc1ncsc1CCOC(=O)c1ccc([N+](=O)[O-])cc1`: 94.8% (inactive); `CC1CN(C(=S)SCC(=O)c2ccc([N+](=O)[O-])cc2)CC(C)O1` (stereo not drawn): 93.9% (inactive).
On to `O=C(c1ccc(CNc2c(N3CCCC3)c(=O)c2=O)cc1)N1CC=C(c2ccccc2)CC1`, for which the “viability” value is 91.6% (inactive).
Consider `O=c1oc(-c2cccs2)nc2c1cnn2-c1ccccc1`, for which the “viability” value is 97.4% (inactive).
As to `Cc1nc2ccc(NC(=O)N(C(C)C)C(C)C)cc2s1`, the “viability” value is 93.6% (inactive).
Next, `CCN1c2ccccc2N(C)C1(C)c1ccccc1` (stereo not drawn): 94.9% (inactive).
Next, `COC(=O)CSc1ncnc2c1sc1nc3c(cc12)COC(C)(C)C3`: 82.5% (inactive); `Cc1ccc(NC(=O)COC(=O)C(NS(=O)(=O)c2ccc(Cl)cc2)C(C)O)cc1C` (stereo not drawn): 86.8% (inactive); `Fc1ccc(N/N=C2/CC(c3ccccc3)Oc3ccccc32)c(F)c1` (stereo not drawn): 97.5% (inactive).
As for `CCCCc1cc(=O)oc2cc(O)ccc12`, the “viability” value is 86.2% (inactive).
The result for `CCCCN1C(=N)N([C@@H](CCC)CN2CCC[C@H]2CN2C(N)=NC[C@@H]2Cc2ccccc2)C[C@H]1Cc1ccccc1` reads 92.3% (inactive); that for `O=C(CNC(=O)c1ccc(Cl)cc1)c1ccc(Cl)cc1`, 87.5% (inactive).
Consider `CCOC(=O)COc1cc(O)c2c(=O)cc(-c3ccccc3)oc2c1`, for which the “viability” value is 102% (inactive).
Next, `CC(=O)/C=C(\C)Nc1ccccc1O`: 84.8% (inactive).
As for `N#Cc1nccnc1S(=O)(=O)c1cccs1`, the “viability” value is 99.3% (inactive).
The result for `CCOC(=O)C(=NC1CCS(=O)(=O)C1)NNc1ccc(Br)cc1` (stereo not drawn) reads 99.3% (inactive); that for `O=C(C[n+]1ccc(C(=O)c2ccccc2)cc1)Nc1ccc(C(F)(F)F)cc1`, 104% (inactive); that for `C/C(=N\NC(N)=S)c1ccc(Cl)s1`, 88.2% (inactive).
Next, `O=C(C/C=N\OCc1ccc([N+](=O)[O-])cc1)Nc1ccc(F)cc1F`: 96.9% (inactive); `O=C(NNc1ccc([N+](=O)[O-])cc1)c1ccco1`: 101% (inactive).
Turning to `CC1=C(C)C(=O)C(CCCCC#CCCCC#CCO)=C(C)C1=O`, the “viability” value is 84.5% (inactive).
Turning to `CC1CCCCC1NC(=O)c1ccc2c(c1)[nH]c(=O)n2C1CCCC1` (stereo not drawn), the “viability” value was 94.4% (inactive).
The result for `CCCCOC(=O)CSc1nnc(-c2ccc(Cl)cc2Cl)o1` reads 95.3% (inactive).
Consider `COc1ccc(-c2cc(O)cc(O)c2)cc1`, for which the “viability” value was 84.8% (inactive).
Consider `COc1ccc(N=Cc2c(O)cc(C)oc2=O)cc1`, for which the “viability” value was 92.7% (inactive).
Take `Cn1c(N)c(C(=O)COC(=O)c2ccc([N+](=O)[O-])o2)c(=O)n(C)c1=O`: the “viability” value was 87.2% (inactive).
Next, `CSc1cccc(N=C2C(=O)Nc3ccccc32)c1`: 92.1% (inactive).
`Fc1ccc(-c2nnc(CSc3nnc(-c4cccs4)o3)o2)cc1`: the “viability” value was 95.8% (inactive).
The result for `Cc1ccc(Nc2nc(CSc3nnc(-c4cccs4)o3)cs2)cc1` reads 86.8% (inactive).
`CCCNC(=S)Nc1ccc(Nc2ccccc2)cc1`: the “viability” value is 83% (inactive).
On to `COc1ccc(NC(=O)CN(C)CC(=O)Nc2sc3c(c2C(N)=O)CCC3)cc1`, for which the “viability” value was 90.6% (inactive).
The result for `CCOC(=O)N1CCN(C(=O)CSc2nnc(-c3ccc(Cl)s3)o2)CC1` reads 95.8% (inactive); that for `CC1(C)CC(=O)C2=C(C1)OC(N)=C([N+](=O)[O-])C2c1ccc(C#N)s1` (stereo not drawn), 84.6% [at 20 µM] (inactive); that for `Clc1ccc(CSc2ncn[nH]2)cc1`, 88.4% (inactive).
The result for `Nc1ccc(OCc2ccco2)cc1` reads 89.3% (inactive); that for `CCCn1nc(C(=O)NNC(=O)c2ccc(C)c(C)c2)c2ccccc2c1=O`, 99.7% (inactive); that for `CCOC(=O)c1ccc(NC(=O)CCc2nc(-c3ccc(Cl)cc3)no2)cc1`, 92.1% (inactive).
Regarding `CCOC(=O)c1ccc(NC(=O)CSc2ccc(-c3cccnc3)nn2)cc1`, the “viability” value was 98.3% (inactive).
Next, `COc1cccc(/C=C/c2nc(C#N)c(NCC(C)C)o2)c1`: 95.4% (inactive); `O=C(CCc1c[nH]c2ccccc12)N1CCN(S(=O)(=O)c2ccccc2)CC1`: 87.8% (inactive).
Next, `CN(C)CCCN(C(=O)c1ccc([N+](=O)[O-])s1)c1nc2cc3c(cc2s1)OCCO3`: 86.4% (inactive); `Cc1ccc(-n2nnc3c(=O)oc4ccccc4c32)cc1`: 98.7% (inactive).
